In PubChem BioAssay AID686978 (National Center for Advancing Translational Sciences (NCATS), 2013):
In all, about 420,000 compounds went through this assay and about 64,000 (15%) were called active. Roughly 27% stayed inconclusive and do not appear here. Only a sample is shown. A call without a number means that no potency is given here. Unmarked numbers belong to inactive results. The call rests on the fitted dose curve; in most records, active means well fitted inhibition curve with a large enough effect; inconclusive means small, poorly fitted or top-dose-only effect; inactive means flat fitted curve, though single readings scatter.

Assay: qHTS for Inhibitors of human tyrosyl-DNA phosphodiesterase 1 (TDP1): qHTS in cells in absence of CPT; further: nearly all actives have a fitted effect of over 55% in size
Conditions: DT40 Tdp1-/- hTDP1 cells, no CPT, ATP luminescence, 48 h; activity change, negative = growth inhibition: at 46.2 µM (top of the series)
Procedure, shortened: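 Growth of hTDP1-complemented DT40 Tdp1-knockout cells is measured by ATP luminescence after at least 48 hr compound exposure at 37 °C, with DMSO substituting for the 20 nM CPT used in the parallel screen.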
Potency means the concentration at half of the fitted maximal effect.

Structure (SMILES)	Potency	activity change, negative = growth inhibition
Cc1cc(NC(=O)CN2CCC(O)(c3cccc(F)c3)CC2)no1	inactive	
Cc1cc(=O)[nH]c(N/N=C/c2ccc3c(c2)OCCO3)n1	inactive	
Cc1ccc(C)c(NC(=O)C2CCCN2C(=O)OC(C)(C)C)c1 (stereo unspecified)	inactive	
CCOC(=O)c1ccc(NC(=S)Nc2cc(C)cc(C)n2)cc1	inactive	
Nc1ccccc1SC(C[N+](=O)[O-])c1ccccc1 (stereo unspecified)	2.31 µM (active)	
Cc1nc(Nc2ccccc2F)c2nnn(Cc3ccccc3Cl)c2n1	inactive	
COc1cc(Nc2nc(-c3ccc(OC)c(OC)c3)nc3ccccc23)cc(OC)c1	2.06 µM (active)	
CN(C)C(=O)N=NC(=O)N(C)C	9.2 µM (active)	
O=C(CSc1ncnc2c1oc1ccccc12)NC1CCCC1	inactive	
O=C(CNC(=O)c1cccnc1)N/N=C/c1cccnc1	inactive	
O=C(CSc1nnc(-c2ccc([N+](=O)[O-])cc2)o1)Nc1ccccn1	inactive	
COCCCNC(NC(=O)c1ccc(C)cc1)C(Cl)(Cl)Cl (stereo unspecified)	14.6 µM (active)	
Cc1cc(C)n(CCNCc2c(C(=O)N3C[C@@H](C)O[C@@H](C)C3)nc3ccc(Cl)cn23)n1	inactive	
CCOc1ccc2nc(N3CCCC(C(=O)Nc4cc(C)ccc4C)C3)sc2c1 (stereo unspecified)	18.4 µM (active)	
COc1ccc(C2=NN(C(=O)CCC(=O)O)C(c3cccs3)C2)cc1OC (stereo unspecified)	inactive	
Cc1ccc(C)c(N2CCN(C(=O)CCc3c(C)nc4c(c3C)c(=O)n(C)c(=O)n4C)CC2)c1	inactive	
CC1=NN(c2cccc(Cl)c2)C(=O)C12CC(C)=C(C)CS2 (stereo unspecified)	inactive	
CN1C(=O)CN2CCc3ccccc3C2c2cc(Cl)ccc21 (stereo unspecified)	inactive	
COc1ccccc1OCC(=O)OCc1cc(-c2ccco2)on1	inactive	
O=C(CCN1C(=O)c2ccccc2C1=O)Nc1ccncc1	inactive	
CCN(Cc1ccncc1)C(=O)[C@@H](CO)c1ccccc1	inactive	
Cc1ccc(-c2nnc(SCC(=O)N/N=C/c3cccs3)n2-c2ccc(C)cc2)cc1	14.6 µM (active)	

Structure (SMILES)	Potency	activity change, negative = growth inhibition
Cc1cc(C(=O)N2CCC(C(=O)O)CC2)c(C(F)(F)F)o1	inactive	
O=C(CN1C(=O)C2C3C=CC(C3)C2C1=O)NCCc1ccccc1Cl (stereo unspecified)	inactive	
Cc1cccc(-n2cnc(C(=O)NNC(=S)Nc3ccccc3)c2)n1	23.1 µM (active)	
COCCN1Cc2cccc(C(=O)Nc3ccccc3OC)c2C1=O	inactive	
CC(C)Cn1c(N)c(C(=O)NCc2cccs2)c2nc3ccccc3nc21	20.6 µM (active)	
CCc1nn(CC(=O)N2CCN(c3cc(C)ccc3C)CC2)c(=O)c2cc3occc3n12	inactive	
Cc1n[nH]c(=O)n1-c1ccc(C(C)C)cc1	inactive	
O=C(Nc1ccc(F)cc1)Nc1nnc([C@H]2C[C@H](O)[C@@H](CO)O2)s1	inactive	
O=Cc1ccc(OCc2cn3ccccc3n2)cc1	inactive	
Cc1cc(C)n2nc(C(=O)Oc3ccc4c(c3)OCO4)nc2n1	inactive	
Cc1nc2ccccc2c(=O)n1NC(=O)c1ccc(Cl)c([N+](=O)[O-])c1	inactive	
O=C1CCC/C=C/C[C@@H](CC(=O)N(CCO)Cc2ccccc2)C(=O)NC[C@H](c2ccccc2)O1	inactive	
O=c1[nH]n(-c2ccc([N+](=O)[O-])cc2)c(=O)c2ccccc12	inactive	
O=C(COc1ccc(Cl)cc1)N(Cc1ccco1)Cc1ccco1	20.6 µM (active)	
O=[N+]([O-])c1cc2ccccc2nc1-c1ccccc1	inactive	
O=C(CSc1ccc(-c2cccs2)nn1)Nc1ccccc1F	inactive	
NC(=O)NCCCC(=O)O	inactive	
COc1ccc(-c2nc(SCC(=O)N3CCCC3)n[nH]2)cc1	inactive	
CCNC(=O)C1(C)CCN(Cc2ccc(C(=O)OCC)o2)C1 (stereo unspecified)	inactive	
CC(C)(C)C(=O)Cn1c(NCCO)nc2ccccc21	inactive	
CCOc1ccc(S(=O)(=O)N2CCC(c3ccccc3)CC2)cc1C(=O)O	inactive	
COc1ccc(-c2nonc2NC(=O)c2oc3ccc(F)cc3c2C)cc1OC	inactive	

Structure (SMILES)	Potency	activity change, negative = growth inhibition
CCCCCCNCCn1cnc2c(N)ncnc21	inactive	
Cc1ccc(-n2c(=O)cc(N3CCN(Cc4ccccc4)CC3)[nH]c2=O)cc1	inactive	
CCCCCCC(=O)Nc1nc(C)c(-c2csc(Nc3cccc(OC)c3)n2)s1	16.4 µM (active)	
Cc1c(-c2cccc(Cl)c2)nc2ccccc2c1C(=O)OCC(=O)N(C)C1CCS(=O)(=O)C1 (stereo unspecified)	inactive	
Cc1cccc(C(=O)N2CCc3c([nH]c4ccccc34)C2CC(C)C)n1 (stereo unspecified)	inactive	
CCOc1ccc(CC(=O)NCCc2csc3nc(-c4ccccc4F)nn23)cc1	inactive	
CC(C)Cc1nnc(NC(=O)CCc2ccccc2)s1	inactive	
CCN(CC)CCOCCOc1ccc(Cl)c2ccccc12	16.4 µM (active)	
COc1ccc(C2CC(=O)Nc3cc(C)c(C)cc32)c(OC)c1OC (stereo unspecified)	20.6 µM (active)	
O=c1o[nH]c(-c2ccccc2)c1N=Nc1c(F)cccc1Cl	inactive	
COc1ccc(S(=O)(=O)NCCCc2ccccc2)cc1	inactive	
CN1CCC(=O)N([C@H](CO)Cc2ccccc2)CC1	inactive	
O=C(NCc1ccncc1)c1cccc(NS(=O)(=O)c2ccc(F)c(F)c2)c1	inactive	
COc1ccccc1C(=O)Nc1ccc(Nc2ccccc2)cc1	inactive	
NC(=O)C1CCN(C(=O)c2cn(-c3ccccc3)nc2-c2cccnc2)CC1	inactive	
C/C=C1\C2C=C(C)CC1(N)c1ccc(=O)[nH]c1C2 (stereo unspecified)		-12.4% [at 92.5 µM]
CC(=O)Nc1ccc(S(=O)(=O)NC(C)C(=O)OCCOc2ccc(F)cc2)cc1 (stereo unspecified)	inactive	
C[C@@H]1CN([C@@H](C)CO)C(=O)CCCn2nncc2CO[C@H]1CN(C)C(=O)Nc1ccc(C(F)(F)F)cc1	inactive	
Cn1c2ccccc2c(=O)c2c(=O)n(Cc3ccco3)c(COc3ccccc3)nc21	14.6 µM (active)	
CCOC(=O)CCNC(=O)N1CCCC(C(=O)c2ccccc2SC)C1 (stereo unspecified)	inactive	
CN(C)Cc1ccccc1C1(O)c2ccccc2CSc2ccccc21 (stereo unspecified)	23.1 µM (active)	
Cc1ccn(C(CC(=O)c2ccc(Br)cc2)C(=O)O)n1 (stereo unspecified)	inactive	
